Holding throughout (assay): NCI-60 one-dose screen, 48 h (100 = growth as untreated, 0 = no growth, -100 = all killed)
Common to all, as to conditions: 10 µM unless noted

Test [1] deals with HCT-15 colon.
For test [2], the system named is HT29 colon.
The subject of test [3] is SNB-75 CNS.
Test [4] has as its system SNB-19 CNS.
For test [5], the system named is U251 CNS.
The subject of test [6] is PC-3 prostate.
In test [7] the test system is SK-MEL-5 melanoma.
Test [8] has as its system UACC-62 melanoma.
Test [9] deals with LOX IMVI melanoma.
For test [10], the system named is SK-MEL-28 melanoma.

Structures are written as SMILES. About 83,000 compounds went through this panel and 20% of them were active in at least one assay; those are over-represented in the sample as a whole.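 Single-concentration screen, 48 h exposure, 96-well plates. Endpoint: percent growth. Below 10 = active.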 Unmarked numbers belong to inactive results. Active and inactive are the calls of the source.

Turning to `CN(C)CCN1C(=O)c2cccc3c(-c4ccc(-c5nc6c7ccccc7c7ccccc7c6[nH]5)cc4)ccc(c23)C1=O`, the growth in [1] was 102%; in test [2], 81.1%; in [3], 117%; in [4] it was 110%; in [5] it was 95.5%; in [6] it was 87.9%. Further, the growth in test [7] was 101%; in test [8] it was 112%; in test [9], 58%; in [10] it was 114%.
Consider `OC(CBr)c1ccnc2ccccc12` (stereo not given), for which the growth in test [1] is 103%; in [2], 85.1%; in test [3], 94.8%; in test [4], 104%; in test [5] it was 95.8%; in [6] it was 88.8%. The growth in [7] is 106%; in test [8], 95.1%; in test [9], 96.3%; in test [10], 109%.
As to `COc1ccc(-c2c(N)n[nH]c2-c2ccccc2O)cc1OC`, the growth in [1] was 115%; in [2], 112%; in [3], 92.2%; in [4] it was 89.1%; in [5], 99.6%; in test [6], 82.7%. The growth in test [7] was 87.8%; in test [8], 99%; in [9] it was 96.6%; in [10], 103%.
On to `CSc1ncc(C)c(Nc2ccc(Cl)cc2)n1`, for which the growth was 99.3% in test [1]; 96.4% in [2]; 90.4% in test [3]; 105% in test [4]; 93% in [5]; 87.6% in test [6]. The growth in test [7] was 110%; in [8], 99.4%; in [9], 107%; in test [10], 114%.
As to `O=[N+]([O-])c1ccc(-c2cc3c(Nc4ccc(OCc5cccc(Cl)c5)c(Cl)c4)ncnc3s2)cc1`, the growth was 55.3% in test [1]; 47.3% in [2]; 69.8% in [3]; 67.6% in test [4]; 52.8% in [5]; 48% in test [6]. In addition, the growth in test [7] was 97.6%; in test [8], 78.3%; in test [9] it was 66.4%; in test [10] it was 86.8%.
In the case of `CCOC(=O)c1nnn(-c2ccccc2)c1C1=CN(C)CCC1`, the growth in test [1] is 99%; in test [2] it was 99.1%; in test [3], 89.8%; in [4], 108%; in test [5] it was 102%; in test [6], 96.4%. The growth in [7] was 105%; in test [8] it was 100%; in test [9], 97.3%; in [10], 111%.
Consider `Nc1ccc2c(S(=O)(=O)O)ccc(S(=O)(=O)O)c2c1`, for which the growth in test [1] was 105%; in test [2], 105%; in [3], 92%; in [4] it was 93.5%; in [5] it was 99.5%; in [6] it was 91.9%. For the same compound, the growth in [7] is 93.5%; in test [8], 90.5%; in test [9], 98.1%; in [10], 116%.
In the case of `CN1C[C@@H](c2ccc(Cl)cc2)[C@]2(NC(=S)N(c3ccccc3)C2=O)[C@@]12C(=O)NC1C=CC(Br)=C[C@H]12` (stereo not given in full), the growth is 73.5% in test [1]; 61.5% in [2]; 69.6% in test [3]; 86.2% in test [4]; 72.5% in [5]; 28.1% in [6]. The growth in [7] is 64%; in test [8] it was 74.3%; in test [9], 75.5%; in [10], 95.4%.
For `COc1ccc(/C(C)=C(\c2ccc(Cl)cc2)c2ccc(OCCN3CCCCC3)cc2)cc1F`, the growth in test [1] is 0.563% (active); in [2], 4.57% (active); in test [3], 65%; in [4] it was 58.3%; in test [5] it was 34.1%; in test [6], 28%. In addition, the growth in [7] is 57.1%; in [8] it was -33% (active); in test [9], -73.1% (active); in test [10] it was -21.3% (active).
As to `O=C(Nc1ccccc1Cl)OCCN1CCOCC1`, the growth in [1] was 102%; in [2], 75.9%; in test [3], 111%; in [4], 103%; in test [5], 103%; in [6] it was 77.5%. For the same compound, the growth in test [7] is 108%; in test [8] it was 101%; in [9], 102%; in [10] it was 110%.
With `Cc1cc(C)on1`, the growth in test [1] is 105%; in [2] it was 107%; in test [3], 101%; in test [4], 102%; in test [5], 98.9%; in test [6] it was 89.9%. The growth in [7] is 99.6%; in test [8] it was 110%; in test [9] it was 102%; in test [10], 101%.
For `O=C1CC(c2ccc3c(c2)OCO3)Nc2cc3c(cc21)OCO3` (stereo not given), the growth in [1] was 14%; in [2], 1.47% (active); in test [3], 14.3%; in test [4] it was 28.3%; in test [5] it was 7.39% (active); in [6], 17.7%. Besides, the growth in test [7] is 1.16% (active); in [8] it was 21%; in [9], 25.3%; in [10] it was 65.6%.
As for `N[C@@H]1CCC[C@H]1NCCCCN1C(=O)c2cccc3cccc(c23)C1=O`, the growth in [1] is 81.8%; in test [2] it was 33.8%; in test [3] it was 84.4%; in test [4], 85.5%; in test [5], 59%; in [6], 61.6%. For the same compound, the growth in test [7] was 93.1%; in test [8] it was 95.7%; in test [9], 24.4%; in test [10] it was 89.5%.
Regarding `CNCCNc1nc2ccccc2c2c(=O)c3cc(F)ccc3oc12`, the growth in test [1] is 49.1%; in [2] it was 24.5%; in [3], 56.8%; in [4] it was 57.9%; in [5] it was 50.2%; in test [6], 46.9%. Besides, the growth in [7] is 73.3%; in [8], 85%; in test [9], 44.6%; in test [10] it was 84.5%.
In the case of `CCCCNC(=O)c1cc(NCc2cc(O)ccc2O)ccc1O`, the growth is 84.6% in test [1]; 80.8% in [2]; 66.6% in test [3]; 106% in test [4]; 98.6% in [5]; 74.4% in [6]. Moreover, the growth in test [7] was 98.4%; in [8], 93.8%; in test [9], 91.3%; in [10] it was 105%.
For `COc1ccc(-c2cc(-c3cc(OC)ccc3O)[nH]c(=O)c2C#N)cc1`, the growth in test [1] was 60.2%; in [2] it was 28.4%; in [3] it was 58.9%; in [4] it was 65.4%; in test [5], 22.5%; in test [6], 52%. Besides, the growth in [7] was 31.4%; in [8], 41.4%; in test [9], 40.5%; in [10], 67.5%.
Regarding `NC(N)=N/N=C/CO`, the growth in test [1] is 106%; in test [2], 98.4%; in [3] it was 89.9%; in test [4], 111%; in test [5], 105%; in test [6], 91.2%. The growth in test [7] is 102%; in test [8] it was 113%; in test [9], 93.1%; in [10], 106%.
As for `O=C1CSC(c2ccc(O)cc2)N1c1nnc(Cn2cnnc2)o1` (stereo not given), the growth was 110% in test [1]; 55.8% in test [2]; 53.8% in test [3]; 97.9% in test [4]; 110% in test [5]; 88.7% in test [6]. The growth in test [7] was 105%; in test [8] it was 97.2%; in test [9], 99.9%; in test [10] it was 77.9%.
On to `O=C(NCCOCCOCCNc1cccc2c1C(=O)N(C1CCCNC1=O)C2=O)c1cc2c(o1)C(=O)c1ccccc1C2=O` (stereo not given), for which the growth in test [1] was -65.3% (active); in test [2], 2.43% (active); in test [3], -98.3% (active); in test [4] it was 3.8% (active); in [5], -36.4% (active); in [6] it was 4.67% (active). Moreover, the growth in test [7] was -98.7% (active); in [8], -81.7% (active); in test [9], -59% (active); in [10] it was -28.6% (active).
Regarding `COc1ccc(C(=O)/C=C/C23c4ccccc4C(c4ccccc42)C2C(=O)NC(=O)C23)cc1` (stereo not given), the growth in [1] is 91.3%; in [2], 97.3%; in [3], 85%; in test [4] it was 92.6%; in test [5], 93.7%; in test [6], 102%. In addition, the growth in test [7] was 95.9%; in test [8], 90.6%; in [9], 90.1%; in [10] it was 108%.
For `O=c1cc(-c2ccc(OCc3ccccc3)cc2)oc2c(I)c(OCc3ccccc3)cc(OCc3ccccc3)c12`, the growth in test [1] is 104%; in test [2] it was 105%; in test [3] it was 79.7%; in test [4] it was 104%; in [5] it was 90.1%; in [6], 94.7%. Further, the growth in test [7] is 85.1%; in [8] it was 90.3%; in test [9] it was 101%; in [10], 107%.
For `Cc1ccccc1NC(=O)CN(C)C`, the growth is 105% in test [1]; 90.9% in [2]; 92.6% in [3]; 98.8% in test [4]; 104% in test [5]; 98.3% in test [6]. Besides, the growth in [7] was 105%; in test [8], 99.3%; in test [9], 99.9%; in [10], 96.9%.
On to `COc1cc2c(cc1OC)-c1ccc3cc4c(cc3c1N(CCCn1ccnc1)C2)OCO4`, for which the growth in test [1] is 95.7%; in [2] it was 27.6%; in test [3], 13.2%; in test [4], 17.2%; in test [5] it was -6.84% (active); in test [6] it was 37.6%. For the same compound, the growth in [7] is 8.78% (active); in test [8] it was -20.4% (active); in test [9], 1.62% (active); in [10] it was 59.2%.
Consider `NC(=S)N/N=C/C(=O)O`, for which the growth was 93.7% in [1]; 80% in test [2]; 99.2% in test [3]; 108% in test [4]; 102% in test [5]; 70% in test [6]. In addition, the growth in test [7] was 103%; in test [8], 106%; in test [9], 93.3%; in [10] it was 111%.
On to `CCNCCNc1cc(-c2ccc(C(F)(F)F)cc2)c(C#N)c2nc3cc(Cl)c(Cl)cc3n12`, for which the growth in test [1] was -80.1% (active); in test [2], -85.5% (active); in [3] it was -93.7% (active); in test [4], -62.7% (active); in test [5] it was -94% (active); in test [6] it was -88.4% (active). For the same compound, the growth was -98.9% (active) in test [7], -63.3% (active) in test [8], -74% (active) in [9] and -96.5% (active) in test [10].
Consider `N#Cc1c(N)nc2c(nnn2-c2cccc(C(F)(F)F)c2)c1N`, for which the growth in test [1] is 86.3%; in test [2], 86%; in test [3], 82.6%; in test [4] it was 93.1%; in test [5], 85.2%; in [6], 86.8%. In addition, the growth in [7] was 87.9%; in test [8], 88.5%; in test [9], 94.7%; in test [10], 111%.

Values taken from PubChem BioAssay (NCI).
